# Several values for one entry are separate records, joined by “and”; a condition that tells them apart may be missing. Equal entries are not always repeated. Activity calls are given as the source filed them. Cut-off read from the data, not from the text of the source, unless noted: active = inhibition above about 80%; inactive = the rest.
# Legend:
# [1] = compounds altering viability of human ES cells (AID 493140; call rule not given here;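 note: cells exposed to compounds for four days before counting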); settings: human embryonic stem cell survival screen; stronger effect = higher value
# [2] = P. berghei load reduction in hepatocytes – cell-based, HepG2, luciferase luminescence, HepG2 viability, primary screen (AID 624349; in the data active = parasite load remaining mostly below about 12%, no sharp cut-off; inactive = mostly above about 10%;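 note: 100% = mean of DMSO negative control wells on the same plate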); settings: P. berghei liver stage in HepG2, luciferase luminescence, concentration not given here; parasite load remaining: stronger effect = lower value; viability: measured here: HepG2 viability without parasites
# [3] = viability loss with induced miR-34 in A549 – imaging, A549 dox-inducible miR-34, nuclei and caspase counts, primary screen (AID 1347080;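 active = compounds whose cell count with miR-34 switched on is under 0.7 times the count with it off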); settings: A549 miR-34 inducible, Hoechst nuclei count, 48 h
# [4] = MELAS cybrid and Rieske KO viability enhancers – cell-based, MELAS cybrids, Rieske KO mouse fibroblasts, CellTiter-Glo, primary screen (AID 1508586;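 active = mean z-score across replicates of 1.96 or higher in either the MELAS or the Rieske mutant cell line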;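 note: z relative to plate mean and SD of compound and empty wells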); settings: low glucose
# [5] = growth inhibition, single agent or in combination, cell-based, chromothripsis tumors, cisplatin or BGB combos (AID 1671449); settings: LFS_MB_P medulloblastoma cells;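 note: cells exposed for 96 hours; 0% = vehicle DMSO and 100% = killing by high DMSO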
# [6] = growth inhibition, single agent and combos, cell-based, chromothripsis tumors, cisplatin or BGB combos (AID 1671450); settings: HDN33 neuroblastoma cells, stronger effect = higher value;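 note: cells exposed to compound for four days; 0% = vehicle DMSO and 100% = cell killing by high DMSO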
# [7] = growth inhibition, single agents and combos, ICB984, cell-based, cisplatin or BGB combos, synergistic combos for chromothripsis tumors (AID 1671451; call rule not given here;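 note: cells exposed for 96 hours before readout; 0% = vehicle DMSO and 100% = killing by high DMSO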); settings: ICB984 medulloblastoma cells, drug combinations, stronger effect = higher value
# [8] = growth inhibition, single agents and combos, LFS_MB_1R, cell-based, cisplatin or BGB combos, synergistic combos for chromothripsis tumors (AID 1671452); settings: LFS_MB_1R medulloblastoma cells, stronger effect = higher value;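 note: cells exposed for 96 hours before readout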
# [9] = growth inhibition, single agents and combos, HTB85, cell-based, BGB or cisplatin IC20 combos, synergistic combos for chromothripsis tumors (AID 1671453); settings: HTB85 osteosarcoma cells, drug combinations, stronger effect = higher value;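 note: cells exposed for 96 hours before readout; 0% = vehicle DMSO and 100% = high DMSO killing control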
# [10] = growth inhibition, single agents and combos, CRL2098, cell-based, BGB or cisplatin IC20 combos, synergistic combos for chromothripsis tumors (AID 1671454); settings: CRL2098 osteosarcoma cells, drug combinations, stronger effect = higher value;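 note: cells exposed for 96 h before readout; 0% = vehicle DMSO and 100% = killing by high DMSO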
# [11] = growth inhibition, single agents and combos, HD-MB03, cell-based, BGB or cisplatin IC20 combos, synergistic combos for chromothripsis tumors (AID 1671455; in the data active = inhibition above about 83%;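 note: 0% = vehicle DMSO and 100% = high DMSO as cytotoxic control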); settings: HD-MB03 medulloblastoma cells, stronger effect = higher value
# [12] = growth inhibition, single agents and combos, UWB1.289, cell-based, BGB or cisplatin combos, synergistic combos for chromothripsis tumors (AID 1671456); settings: UWB1.289 ovarian carcinoma cells, stronger effect = higher value;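 note: cells exposed to compound for four days; 0% = vehicle DMSO and 100% = killing by high DMSO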
# [13] = growth inhibition, single agents and combos, LFS_MB_2R, cell-based, cisplatin combos, synergistic combos for chromothripsis tumors (AID 1671457); settings: LFS_MB_2R medulloblastoma cells, stronger effect = higher value;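 note: cells exposed to compound for four days before readout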
# [14] = growth inhibition, MDA-MB-436, cell-based, BGB or cisplatin combos, synergistic combos for chromothripsis tumors (AID 1671458; call rule not given here;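 note: cells exposed for 96 hours; 0% = vehicle DMSO and 100% = killing by high DMSO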); settings: MDA-MB-436 breast carcinoma growth inhibition, drug combinations, stronger effect = higher value
# [15] = UWB1.289_BRCA1 ovarian cancer growth, cell-based, BGB or cisplatin combinations (AID 1671459); settings: UWB1.289 BRCA1 ovarian carcinoma, drug combinations, stronger effect = higher value
# [16] = drug combination toxicity in non-malignant astrocytes – cell-based, BGB or cisplatin IC20 combos, cytotoxicity control for chromothriptic childhood tumor combination screen (AID 1671460); settings: Human astrocytes, viability inhibition, drug combinations, at 0.5 µM, stronger effect = higher value;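 note: cells exposed to compounds for 96 hours before viability readout; 0% = vehicle and 100% = killing control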
# [17] = stronger effect = lower value, cell number ratio, induced over uninduced
# [18] = measured here: relative caspase fold change +Dox/-Dox
# [19] = measured here: total cells with miR-34 induction, stronger effect = lower value
# [20] = measured here: total cells without miR-34 induction
# [21] = MELAS cybrid survival, CellTiter-Glo 48 h, stronger effect = higher value
# [22] = Rieske KO mouse fibroblast survival, CellTiter-Glo 72 h
# [23] = measured here: combination with BGB IC40, at 0.05 µM
# [24] = measured here: combination with cisplatin, at 0.5 µM
# [25] = measured here: combination with cisplatin, at 5 µM
structure (smiles),measurement,setting,value
COC(=O)Nc1nc2ccc(SC(C)C)cc2[nH]1,survival,[1],0.5 (inactive)
same,parasite load remaining,[2],92.8% (inactive)
same,viability,[2],74.8%
same,fold change,[3]; [17],0.996 (inactive)
same,fold change,[3]; [18],0.586
same,cell count,[3]; [19],1650
same,cell count,[3]; [20],1660
same,z-score,[4]; [21],-2.13 (inactive)
same,z-score,[4]; [22],1.04
Cc1cn(C2CC(N=[N+]=[N-])C(CO)O2)c(=O)[nH]c1=O (centres undefined),survival,[1],10.2 (inactive)
same,fold change,[3]; [17],0.983 (inactive)
same,fold change,[3]; [18],1.14
same,cell count,[3]; [19],8190
same,cell count,[3]; [20],8330
same,z-score,[4]; [21],-0.326 (inactive)
same,z-score,[4]; [22],-0.454
same,inhibition,"[5]; at 0.5 µM, stronger effect = higher value",-14.1% (inactive) and -29.8% (inactive)
same,inhibition,"[5]; measured here: combination with BGB IC20, at 0.005 µM",-13.1% and -7.61%
same,inhibition,"[5]; measured here: combination with BGB IC40, at 0.005 µM",-10.5% and -37.1%
same,inhibition,[5]; [23],-24.2% and -22.6%
same,inhibition,"[5]; measured here: combination with cisplatin, at 0.5 µM, stronger effect = higher value",-21.8% and -53%
same,inhibition,"[5]; measured here: combination with cisplatin, at 5 µM, stronger effect = higher value",-32.8% and -21.5%
same,inhibition,"[6]; BGB combo, at 5 µM",-43.8% and -18.1%
same,inhibition,[6]; at 0.5 µM,-49.6% (inactive) and 10.8% (inactive)
same,inhibition,"[6]; cisplatin combo, at 5 µM",-26% and 16.6%
same,inhibition,"[6]; measured here: with BGB IC20 combination, at 0.5 µM",-50.2% and 15%
same,inhibition,"[6]; measured here: with cisplatin IC20 combination, at 0.5 µM",-46.8% and 4.29%
same,inhibition,"[6]; single agent, at 5 µM",-44.8% and -1.12%
same,inhibition,"[7]; BGB IC20 combo, at 0.005 µM",-34.8% and -14.5%
same,inhibition,"[7]; BGB IC40 combo, at 0.005 µM",-37.8% and -34.3%
same,inhibition,"[7]; BGB IC40 combo, at 0.05 µM",-19.4% and -8.93%
same,inhibition,[7]; at 0.5 µM,-42.3% (inactive) and -13.3% (inactive)
same,inhibition,"[7]; cisplatin combo, at 0.05 µM",-22.8% and -13.2%
same,inhibition,"[7]; cisplatin combo, at 0.5 µM",-48.8% and -6.3%
same,inhibition,"[7]; cisplatin combo, at 5 µM",-19.3% and -19.8%
same,inhibition,"[7]; measured here: 5 uM single agent, at 5 µM",-29% and -10.5%
same,inhibition,[8]; at 0.5 µM,-35.4% (inactive) and -15.1% (inactive)
same,inhibition,[8]; [23],-33.7% and -15%
same,inhibition,[8]; [24],-50% and -12.6%
same,inhibition,[8]; [25],-73.7% and 10.3%
same,inhibition,[9]; at 0.5 µM,-30.9% (inactive) and 5.14% (inactive)
same,inhibition,"[9]; measured here: with BGB IC20, at 0.5 µM",-44.2% and -2.77%
same,inhibition,"[9]; measured here: with BGB IC20, at 5 µM",-49% and -21.3%
same,inhibition,"[9]; measured here: with cisplatin IC20, at 0.5 µM",-19.6% and 10.7%
same,inhibition,"[9]; measured here: with cisplatin IC20, at 5 µM",-35.3% and 18.4%
same,inhibition,"[9]; single agent, at 5 µM",-30.3% and -3.23%
same,inhibition,[10]; at 0.5 µM,-75.6% (inactive) and -23.9% (inactive)
same,inhibition,"[10]; measured here: combination with BGB at IC20, at 0.5 µM",-42.6% and -11.7%
same,inhibition,"[10]; measured here: combination with cisplatin at IC20, at 0.5 µM",-96.9% and -12%
same,inhibition,[11]; at 0.5 µM,-21.5% (inactive) and -4.43% (inactive)
same,inhibition,"[11]; measured here: combo with BGB at IC20, at 0.5 µM",-16.2% and -1.6%
same,inhibition,"[11]; measured here: combo with cisplatin at IC20, at 0.5 µM",-27.8% and -2.64%
same,inhibition,[12]; at 0.5 µM,-6.97% (inactive) and -2.38% (inactive)
same,inhibition,"[12]; measured here: inhibition with BGB combination, at 0.05 µM",-33.2% and -11.1%
same,inhibition,"[12]; measured here: inhibition with cisplatin combination, at 0.05 µM",-13% and -8.1%
same,inhibition,[13]; at 0.5 µM,3.25% (inactive) and -11.1% (inactive)
same,inhibition,[13]; [24],-9.8% and -20.4%
same,inhibition,[13]; [25],-113% and -20.1%
same,inhibition,[14]; at 0.5 µM,-19.9% (inactive) and -9.1% (inactive)
same,inhibition,"[14]; measured here: BGB combination, at 0.5 µM",-17.7% and -10.4%
same,inhibition,"[14]; measured here: BGB combination, at 5 µM",-13.1% and -23.1%
same,inhibition,"[14]; measured here: cisplatin combination, at 0.5 µM",-42.5% and -8.26%
same,inhibition,"[14]; measured here: cisplatin combination, at 5 µM",-32% and 1.63%
same,inhibition,"[15]; BGB combination, concentration series, at 5 µM",-27.1% and 1.57%
same,inhibition,[15]; at 0.5 µM,-15.8% (inactive) and 1.59% (inactive)
same,inhibition,"[15]; cisplatin combination, concentration series, at 5 µM",-5.2% and 7.24%
same,inhibition,[16],1.65% (inactive) and 1.35% (inactive)
same,inhibition,[16]; measured here: combo with BGB IC20,10% and -0.346%
same,inhibition,[16]; measured here: combo with cisplatin IC20,-32% and 7.19%
